PubChem BioAssay
Values without a mark were called inactive. No rule for the calls is given here.

target: Pantothenate synthetase (Mycobacterium tuberculosis (strain ATCC 25618 / H37Rv)) (UniProt P9WIL5); assay: Coupled enzyme confirmation of inhibitors against recombinant Mtb PanC (AID 375); conditions: coupled enzyme assay; at 10 µM, hits give high values;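 also: 0% = full reaction with vehicle and 100% = no enzyme background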
Sequence (P9WIL5 whole entry, looked up): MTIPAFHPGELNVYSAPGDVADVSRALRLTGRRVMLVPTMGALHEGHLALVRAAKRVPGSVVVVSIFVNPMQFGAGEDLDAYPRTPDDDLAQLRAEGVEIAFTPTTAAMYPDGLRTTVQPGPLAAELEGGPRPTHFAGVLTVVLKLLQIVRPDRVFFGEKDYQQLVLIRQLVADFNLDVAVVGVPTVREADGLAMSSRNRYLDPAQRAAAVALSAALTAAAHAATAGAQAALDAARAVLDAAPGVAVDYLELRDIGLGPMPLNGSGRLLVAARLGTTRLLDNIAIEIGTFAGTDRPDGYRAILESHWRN

| Compound | inhibition [%] |
| --- | --- |
| O=C(NCc1ccccc1)C1CCCN1S(=O)(=O)c1cccc2cccnc12 (stereo not drawn) | 0 |
| O=C(CSc1nc2ccc(Cl)cc2[nH]1)NCc1ccco1 | 0 |
| O=C(CN1C(=O)CCSc2ccccc21)Nc1ccccc1 | 0 |
| COc1ccccc1Oc1coc2c(CN3CCN(C)CC3)c(O)ccc2c1=O | 0 |
| O=C(Nc1ccc(SC(F)F)cc1)c1ccc2nccnc2c1 | 0 |
| CCOCCCNC(=O)c1ccc2c(c1)N(Cc1ccccc1)C(=O)CS2=O (stereo not drawn) | 0 |
| CCSc1nc2ccccc2n1CC(N)=O | 4 |
| CC(CCc1ccccc1)NCC(O)c1ccc(O)c(C(N)=O)c1 (stereo not drawn) | 2 |
| Cn1c(=O)cc(SCC(=O)NCc2cccnc2)c2ccccc21 | 4 |
| COC(=O)C1=C(C)OC(N)=C(C#N)C1c1c(C)nn(-c2ccccc2)c1Cl (stereo not drawn) | 0 |
| O=C(CSc1nc(-c2ccco2)cc(C(F)(F)F)n1)N1CCCc2ccccc21 | 5 |
| CC1C/C=C/C=C/C=C/C=C/C(O[C@@H]2O[C@H](C)[C@@H](O)[C@H](N)[C@@H]2O)CC2OC(O)(CC(O)CC3OC3/C=C/C(=O)O1)CC(O)C2C(=O)O (stereo partly drawn) | 5 |
| COc1ccc(OC)c(NC(=O)CSc2nnc(-c3ccco3)n2-c2ccccc2)c1 | 0 |
| Cc1ccc(S(=O)(=O)C(C#N)c2nc3ccccc3nc2OC(C)C)cc1 (stereo not drawn) | 0 |
| CN(C)/C=C(\C#N)c1nc2ccccc2[nH]1 | 0 |
| COCCn1c(SCC(=O)Nc2sc(C)c(C)c2C#N)nnc1C(C)C | 0 |
| COC(=O)C1=C(C)NC(=O)C1(NC(=O)c1cccnc1)C(F)(F)F (stereo not drawn) | 0 |
| CCCN1C(=O)SC(CC(=O)Nc2ccc(Br)cc2)C1=O (stereo not drawn) | 2 |
| O=C(NCC1CCCO1)C1CCC(CNS(=O)(=O)c2ccccc2)CC1 (stereo not drawn) | 5 |
| CSc1ccccc1NC(=O)c1noc2c1CCC2 | 0 |
| Cc1ccc(C)n1-n1c(C)nc2sc(-c3ccccc3)cc2c1=O | 0 |
| Cc1cc(C)cc(N(CC(=O)Nc2cccc(C)n2)S(=O)(=O)c2c(C)noc2C)c1 | 0 |
| COc1ccc(C(=O)NCc2nnc(SC)n2C2CCCCC2)cc1 | 2 |
